CHX counter – counter-screen hit for Shiga toxin inhibitors, cycloheximide; AID 2314; max response, %; 12% of 300,000 active; cell reporter, cycloheximide protein synthesis inhibition counterscreen; in the data active = max response mostly above about 13%, no sharp cut-off; inactive = mostly below about 14%; note: read at 38.3 µM for the half of the compounds with a filed dose
Sm TGR inh – S. mansoni TGR enzyme inhibition | Q962Y6 | purified TGR, DTNB reduction, TNB absorbance 405 nm | Potency, µM (highest dose often 114 µM), hits mostly inhibitors | 3% of 360,000 active | AID 485364; active = well fitted inhibition curve with a large enough effect; inconclusive = small, poorly fitted or top-dose-only effect; inactive = no such curve, though single readings can be large or run the other way; note: nearly all actives have a fitted effect of over 60% in size
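First, TGR (20 nM dispensed) and NADPH were mixed with compound. Second, a 15 min room-temperature incubation followed. Third, further NADPH and then DTNB were added to start the reaction. Finally, TNB absorbance was monitored kinetically.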
FMDV inh – foot and mouth disease virus antiviral activity; FMDV antiviral cell-based qHTS; Potency, µM (titrated, usually from 57.9 µM), hits mostly inhibitors; 1.2% of 410,000 active; calls by dose curve; tested in HEK293T cells; note: read-out not given here; nearly all actives have a fitted effect of over 45% in size
Shiga toxin inh – inhibitors of Shiga toxin in Vero cells; Vero cells, Shiga toxin protein synthesis inhibition reporter; inhibition, % at 38.7 µM; 9.2% of 290,000 active; AID 2315; in the data active = inhibition mostly above about 28%, no sharp cut-off; inactive = mostly below about 43%
Large screens that a line does not name were inactive. Sampled rows, rich in hits. Any-hit rate of the full collection: about 12%.

O=S1(=O)N=C(Nc2cccc(C(F)(F)F)c2)c2ccccc21	none (no result: CHX counter, Shiga toxin inh)
CCOC(=O)Cc1csc(NC(=O)c2ccc(F)cc2)n1	none
COc1ccc(C(=O)NC23CC4CC(CC(C4)C2)C3)cc1	none
CC1CCCCN1Cc1c(O)ccc2c(=O)c(-c3ccc(Cl)cc3)coc12 (configuration not stated)	CHX counter 30
CCn1cc(C(=O)NCc2ccc(C)cc2)c(=O)c2cc(S(=O)(=O)N(C)C3CCCCC3)ccc21	Sm TGR inh inconclusive (no result: CHX counter, Shiga toxin inh)
O=[N+]([O-])c1ccc(-c2nc(NCc3cccnc3)c3ccccc3n2)cc1	CHX counter 23, Shiga toxin inh 53
OCCCNC(=S)Nc1ccc(Br)cc1Cl	CHX counter 21, Sm TGR inh 3.2µM, Shiga toxin inh 34
Cc1ccccc1C(=O)N1CCC(N2CCN(Cc3ccc(F)cc3)C(=O)C2=O)CC1	none (no result: CHX counter, Shiga toxin inh)
Cc1cccc(Nc2nc(C)cc(C)n2)c1	CHX counter 15, Shiga toxin inh 24
Cn1c(N)c(C(=O)/C=C/c2ccccc2)c(=O)[nH]c1=O	CHX counter 48.4, Shiga toxin inh 68.8
NC(=O)c1oc2ccccc2c1NC(=O)c1nc2ccccc2s1	CHX counter 41, Shiga toxin inh 99
Cc1cc(NC(=S)Nc2ccccc2)ccc1Br	none
O=C(c1coc(=O)c(Br)c1)N1CCCc2ccccc21	CHX counter 40, Sm TGR inh 22µM, Shiga toxin inh 74
COc1ccc(CC(=O)N2CC(=O)Nc3ccc(F)cc3C2c2ccccc2)cc1 (configuration not stated)	none (no result: CHX counter, Shiga toxin inh)
CCn1c(COc2cccc(OC)c2)nnc1SCC(=O)NC1CCCC1	CHX counter 35.8
CC(C)[C@H]1C(=O)O[C@H](C(C)C)C(=O)N(C)[C@@H](C(C)C)C(=O)O[C@H](C(C)C)C(=O)N(C)[C@@H](C(C)C)C(=O)O[C@H](C(C)C)C(=O)N1C	FMDV inh 11.2µM
Cc1cnc(CNC(=O)CC2C(=O)NCCN2Cc2cccc(F)c2F)cn1 (configuration not stated)	Sm TGR inh 18µM
N#CC1=C2SCN(C3CCCCC3)CN2C(=O)CC1c1ccc(F)cc1 (configuration not stated)	Sm TGR inh 3.5µM (no result: CHX counter, Shiga toxin inh)
COc1ccc(CNC(=O)c2ccc(Cl)c(NC3=NC4CS(=O)(=O)CC4S3)c2)cc1 (configuration not stated)	none
COc1cc(/C=N/O)ccc1OCc1ccccc1Cl	CHX counter 48, Shiga toxin inh 86
Cc1cccc(N2CCN(C(=O)c3ccc(NC(=O)c4nsc5ccccc45)cc3)CC2)c1C	none (no result: CHX counter, Shiga toxin inh)
Cc1ccc(SCC(=O)c2cc(C)c(O)c(C)c2)cc1	CHX counter 16.8, Shiga toxin inh 49.7
CCc1ccc(S(=O)(=O)c2cn(CC(=O)Nc3ccc(C)cc3)c3ccccc3c2=O)cc1	none (no result: CHX counter, Shiga toxin inh)
CCC1CN(Cc2cn[nH]c2-c2ccccc2)Cc2cc(OC)ccc2O1 (configuration not stated)	none (no result: CHX counter, Sm TGR inh, Shiga toxin inh)
Cc1nn(C(C)(C)C)c(OC(=O)C(C)(C)C)c1Sc1ccccc1	none (no result: CHX counter, Shiga toxin inh)
COC(=O)c1c(C)oc(C)c1S(=O)(=O)N(C)C1CCCCC1	Sm TGR inh 45µM
O=C(N/N=C\c1ccc(Cl)s1)c1cccs1	CHX counter 43
O=C(Oc1cc(=O)oc2c1c(=O)n1c3c(cccc23)CC1)c1ccccc1	Sm TGR inh 10µM
COc1cc(CNCCO)ccc1OCC(=O)Nc1ccc(Br)cc1	CHX counter 24
Cc1ccc2c(c1)c1c(c(=O)n(-c3ccccc3C)c(=O)n1CC(=O)NCCC1=CCCCC1)n2C	FMDV inh inconclusive (no result: CHX counter, Shiga toxin inh)
Cc1ccc2[nH]c(=O)c3cc(C(=O)N(C)c4ccc(Br)cc4)sc3c2c1	none (no result: CHX counter, Shiga toxin inh)
O=c1[nH]c2cc(Cl)c(O)cc2o1	none (no result: Sm TGR inh, FMDV inh)
COc1ccc(NC(=O)c2sc(SC)nc2N)cc1	CHX counter 39 (no result: FMDV inh)
CCOc1ccc(C2c3c(oc4ccccc4c3=O)C(=O)N2Cc2ccc3c(c2)OCO3)cc1 (configuration not stated)	none (no result: CHX counter, Shiga toxin inh)
COc1ccc(-n2ncc(N(C)n3cccc3)c(Cl)c2=O)cc1	CHX counter 28.2, Shiga toxin inh 87.0
CCN(Cc1ccccc1)C(=O)Cn1cnc2c1c(=O)n(C)c(=O)n2C	none
CCCN(C/C=C/I)C1CCc2cccc(O)c2C1 (configuration not stated)	none (no result: CHX counter, Sm TGR inh, Shiga toxin inh)
Cc1ccc(NC(=O)c2cc(-c3cccs3)nc3ccccc23)nc1	Sm TGR inh inconclusive, FMDV inh inconclusive
CC(=O)c1cccc(NC(=O)c2c(C)nn(-c3ccccc3)c2Cl)c1	none (no result: Sm TGR inh)
CCCCCCc1c(C[C@H](N)C(=O)O)o[nH]c1=O	none (no result: CHX counter, Sm TGR inh, Shiga toxin inh)

High-throughput results: PubChem BioAssay, National Center for Advancing Translational Sciences (NCATS)
